Sampled rows, rich in hits. Any-hit rate of the full collection: about 1.7%.
GLP-1R agonist: GLP-1 receptor (human) agonism. HEK293 GLP-1R CRE-luciferase, luminescence, 4-6 h; cells express a hypersensitive GLP-1R form. Potency, µM (highest dose often 45.6 µM), inactives show top-dose activation, hits mostly activators. hit rate 0.007% among 380,000; further: % of control where 0% means no effect
PTHR1 ag: activates the human parathyroid hormone receptor PTHR1 | Potency, µM (titrated, usually from 115 µM), without a hit: at the top dose activation, usual class: activators | HEK293 GP2 PTHR1 cells, GloSensor cAMP luminescence, 1 h | hit rate 0.075% among 410,000 | AID 743266; further: nearly all actives have a fitted effect of over 55% in size
Target sequence (Q03431 whole entry, looked up): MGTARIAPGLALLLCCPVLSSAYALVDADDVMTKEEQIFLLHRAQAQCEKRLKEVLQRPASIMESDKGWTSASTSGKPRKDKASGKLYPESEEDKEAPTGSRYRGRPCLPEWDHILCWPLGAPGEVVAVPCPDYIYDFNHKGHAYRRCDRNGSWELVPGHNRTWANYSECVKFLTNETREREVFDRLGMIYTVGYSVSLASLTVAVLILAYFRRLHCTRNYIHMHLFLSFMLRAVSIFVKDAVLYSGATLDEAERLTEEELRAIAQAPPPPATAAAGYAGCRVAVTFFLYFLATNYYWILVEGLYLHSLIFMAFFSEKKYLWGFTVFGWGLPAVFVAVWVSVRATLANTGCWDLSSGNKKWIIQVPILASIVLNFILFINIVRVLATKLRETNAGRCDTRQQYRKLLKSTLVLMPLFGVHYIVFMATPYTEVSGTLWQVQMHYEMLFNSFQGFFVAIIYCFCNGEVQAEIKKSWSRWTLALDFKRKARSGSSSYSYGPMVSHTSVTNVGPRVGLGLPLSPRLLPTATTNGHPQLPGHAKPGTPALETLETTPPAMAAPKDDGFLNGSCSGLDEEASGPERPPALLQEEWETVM
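HEK-293-derived GP2 cells expressing PTHR1 and a GloSensor cAMP reporter, 3,000/well, plated overnight, given luciferin plus IBMX (each 0.5 mM as added) for 1 h at 37 °C, then compound for 1 h at 37 °C. Luminescence was read after 15 min at room temperature.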
GLP1R inv ag: GLP-1 receptor (human) inverse agonism; P43220; HEK293 GLP-1R CRE-luciferase, luminescence, 24 h; GLP-1R form is constitutively active; Potency, µM (doses to about 38.3 µM), inactives show at the highest dose activity change, negative = inhibition, most hits filed as inhibitors; hit rate 1.6% among 410,000; AID 624417; further: on the % scale 0 is the no-effect control and ±100 the full control effect; nearly all actives have a fitted effect of over 55% in size
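Cells are plated, allowed 12 hours at 37 deg C, then treated with compounds for 24 hr before luciferase detection reagent is added and luminescence is read after 12 min at room temperature. The HEK293 line carries constitutively active GLP-1R with a cAMP-responsive reporter.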
HEK293 tox: cytotoxic in the GLP-1 receptor inverse agonist counter-screen. HEK293 cAMP-luciferase reporter cells, luminescence, 24 h. Potency, µM (series often up to 38.3 µM), without a hit: top-dose activity change, negative = inhibition, usual class: inhibitors. hit rate 0.13% among 410,000;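 further: loss of luciferase light is scored as toxicity; on the % scale 0 is the no-effect control and ±100 the full control effect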
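To flag toxic compounds, the library was rerun on cells for 24 hr at 37 deg C and 5% CO2. Viability-linked luminescence was captured 12 min after adding luciferase detection reagent.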
* = called active by the depositor; i = inactive; ? = inconclusive; . = no result shown; [ ] = another dose, or the depositor's remark. The call rests on the fitted dose curve; in most records, active means well fitted curve in the direction sought with a large enough effect; inconclusive means small, poorly fitted or top-dose-only effect, or another doubt; inactive means no such curve, though single readings can be large; an effect the other way counts as inactive or inconclusive. Potency means the concentration at half of the fitted maximal effect.

SMILES	GLP-1R agonist	PTHR1 ag	GLP1R inv ag	HEK293 tox
Cc1ccc(-n2c(C)c(C)c3c(NCCN(C)C)ncnc32)cc1	-3%	-21%	10µM*	-2%
O=c1c2ccccc2c(C=NCCCN2CCOCC2)c(O)n1Cc1ccccc1	19%	-6%[57.5 µM]	?	-10%
CCn1nc(C)cc1C(=O)N1CCc2c([nH]c3ccccc23)C1c1cc(F)ccc1F (configuration not stated)	17%	-11%	10µM*	-22%
CCOC(=O)/C(=C/c1c2ccccc2cc2ccccc12)NC(=O)c1ccccc1	-2%	-4%[57.5 µM]	4.5µM*	17%
CCc1cccc(CC)c1NC1=NS(=O)(=O)c2ccccc21	.	i	-4%	15%
O=C(NC(=S)N1CCc2ccccc21)c1ccccc1Cl	0%	-66%	7%	?
O=C(Nc1cccc(F)c1)N1CCN(C/C=C/c2ccccc2)CC1	-3%	-18%	8.9µM*	-15%
COc1ccccc1OCC(=O)NNC(=O)CSC(=S)N1CCCC1	-1%	i	-17%	-8%
Cc1cc(C(=O)COC(=O)c2ccc(O)cc2)c(C)n1-c1ccccc1F	3%	-28%	10µM*	-11%
C=CCOc1ccc(CN(C)CC(O)COc2ccc(CCC(C)=O)cc2)cc1 (configuration not stated)	4%	-13%	11µM*	8%
Cc1cc(NC(=O)c2ccccc2-c2ccccc2)ccc1Br	1%	-26%	10µM*	10%
CCN(CC)S(=O)(=O)c1nnc(NC(=O)COc2ccc(C)cc2)s1	.	i	2%	1%
Cc1ccc(NC(=O)CN(C)C(=O)c2cc(-c3cccs3)nn2-c2ccccc2)cc1	4%	-63%	7.9µM*	6%
CC[C@H](Cc1c(I)cc(I)c(N)c1I)C(=O)O	2%[19.8 µM]	.	.	.
C=CCOc1ccc(C2N3CC4(CC)CN2CC(CC)(C3)C4=O)cc1 (configuration not stated)	5%	-14%[57.5 µM]	11µM*	-1%
Cc1ccc(C2CC(c3cccs3)=NN2C(=O)CSC2=NCCS2)cc1 (configuration not stated)	-2%	-22%	4.5µM*	-5%
COC(=O)c1cc2c(n1S(=O)(=O)c1ccc(C)cc1)C(=O)C(=O)c1[nH]cc(C(=O)OCc3ccccc3)c1-2	-17%	-16%	?	4µM*
O=C(c1ccccc1Oc1ccccc1)N1CCN(c2ccccc2F)CC1	3%	-20%	?	10%
COc1cc(NC(=O)COC(=O)CCOc2ccc(C)cc2)cc(OC)c1	-3%	i	2%	4%
O=C(O)CC1NC(=S)N(Cc2ccccc2)C1=O (configuration not stated)	-3%	i	7.9µM*	?
Cn1cc(CN2CCCC(C(=O)c3cc(F)ccc3F)C2)c2ccccc21 (configuration not stated)	11%	i	?	-30%
CNC(=S)N/N=C(\C)c1ccc2c(c1)OCO2	2%	i	10µM*	?
CN(CC(=O)Nc1ccc(F)cc1Cl)Cc1cccs1	26%	-22%	?	3%
CCN(c1ccccc1)C(CNS(=O)(=O)c1ccccc1)c1ccccc1 (configuration not stated)	.	-31%	10µM*	-6%
N#Cc1ccc(C=NN2CCCCCC2)cc1	10%	i	-14%	9%
SMILES	GLP-1R agonist	PTHR1 ag	GLP1R inv ag	HEK293 tox
CCc1ccc(Nc2nc3ccccc3c3nnc(C)n23)cc1	.	i	4%	2%
CCOc1ccc(Oc2ccc(Cl)cc2NC(=O)C2=COCCO2)cc1	14%	i	10µM*	12%
CCn1cc(CN2CCN(Cc3ccccc3)C(CCO)C2)c2ccccc21 (configuration not stated)	0%	i	10µM*	-23%
O=C(Cc1ccccc1F)NCC(c1ccco1)N1CCCCC1 (configuration not stated)	6%	-22%	-12%	-5%
Cc1cccc(-c2nc(Nc3cccc(O)c3)c3ccccc3n2)c1	0%	-35%	6.3µM*	-13%
CCCCn1cnc2cc(NC(=O)c3cc(OC)c(OC)c(OC)c3)ccc21	.	-4%	-2%	-10%
O=C(NCCc1ccccc1)c1ccc2c(c1)nc1n2CCOC1	.	-89%	8.9µM*	15%
O=C(NCc1cccc(Cl)c1)c1cc(COc2ccc3ncccc3c2)on1	12%	-39%	10µM*	-5%
CCCNC(=O)c1ccc2c(c1)N=C(CCC)c1ccccc1S2	-3%	-37%	?	?
COc1ccc(-c2nc(Cn3c(SCc4ccc(C)cc4)nc4cccnc43)c(C)o2)cc1OC	.	-52%	10µM*	-22%
CN(C)CCCNc1nc2sc3c(c2c(=O)n1CCc1ccccc1)CCCCC3	6%	i	3.2µM*	?
CCCCCCCc1nc2sc3c(c2c(=O)n1N)CC(C)(C)OC3	6%	-18%	12%	-7%
CCOC(=O)c1c(NC(=O)c2nc(SCC)ncc2Cl)sc2c1CCCC2	.	i	3%	-3%
COc1c(Cl)cc(Cl)cc1C(=O)Nc1cccc(-c2nc3ccccc3o2)c1C	.	-1%	7%	2%
O=C(CNc1cccc(S(=O)(=O)N2CCCC2)c1)Nc1ccc(C(F)(F)F)cc1	-4%	-37%	10µM*	10%
O=C1N(Cc2cccc(Cl)c2)C[C@@H]2C[C@@H](c3cccc4cccnc34)N3CCC[C@@]123	5%	i	?	-12%
O=C1CN(C(=O)Cc2ccc(F)cc2)C(c2ccccc2)c2cc(Cl)ccc2N1 (configuration not stated)	.	i	1%	-7%
COc1ccccc1NC(=O)CSC1=Nc2ccccc2C2=NC(Cc3ccccc3)C(=O)N12 (configuration not stated)	.	i	7%	-1%
C[Se]CC[C@H](N)C(=O)O	1%	.	.	.
CC(=O)OCC(=O)[C@@]1(O)[C@H](OC(C)=O)C[C@H]2[C@@H]3CCC4=CC(=O)C=C[C@]4(C)[C@@]3(F)[C@@H](O)C[C@@]21C	-7%	.	.	.
CCO[C@H]1OC(C(=O)NCc2ccccc2)=C[C@@H](c2ccc(C(F)(F)F)cc2)[C@@H]1CCCO	-4%	-19%	10µM*	-1%
Cc1cccc(C(=O)Nc2ccccc2C(=O)OCc2cc(=O)n3nc(C4CC4)sc3n2)c1	.	-19%	-2%	-4%
Cc1cccnc1C1=NOC(Cc2ccccc2)C(=O)N1C (configuration not stated)	-5%	i	14%	2%
Cc1cccc(CN2C(=O)N/C(=C/c3cc(C)n(-c4cc(C)ccn4)c3C)C2=O)c1	-8%	-22%[57.5 µM]	10µM*	-6%
Cc1cccc(NC(=S)NCc2ccc(F)cc2)c1	4%	-5%	?	?

Assay outcomes from PubChem.
